{"source": "ChEMBL document CHEMBL3988442", "about": "“University of Dundee, Small-Polar-MMV Screening Library” (2021)", "note": "Among all 48,000 compounds or so, about 13,000 (27%) showed an effect of 50% or more. Some of the results follow.", "data": [{"system": "Wolbachia pipientis", "assay": "Anti-Wolbachia Cell-Based Screen", "assay_type": "functional", "set-up": "scale not given: in the data most compounds retested in dose-response had high values", "conditions": "5 µM", "units": {"Percent Effect": "%"}, "values": [{"smiles": "COCC1CN(Cc2csc(C)n2)Cc2nccn2C1.O=C(O)C(F)(F)F", "note": "(stereo unspecified)", "Percent Effect": -4.637}, {"smiles": "CN1CC(=O)N(c2cccnc2)CC12CCN(C(=O)C1CCCCC1)C2.O=C(O)C(F)(F)F.O=C(O)C(F)(F)F", "note": "(stereo unspecified)", "Percent Effect": -22.33}, {"smiles": "COCCn1cnc(-c2nc(C(=O)N3CCOCC3)c3ccccn23)c1", "Percent Effect": -9.685}, {"smiles": "CN(C)CCOCc1nnc2n1CCN(Cc1ccco1)C2.O=C(O)C(F)(F)F.O=C(O)C(F)(F)F", "Percent Effect": -14.14}, {"smiles": "CCC(=O)N1CCCC1c1n[nH]cc1-c1ccccc1F", "note": "(stereo unspecified)", "Percent Effect": 184.8}, {"smiles": "CNS(=O)(=O)c1ccc(CNC(=O)Nc2cc(C)on2)s1", "Percent Effect": -23.04}, {"smiles": "Cc1cnc(C(=O)N[C@H]2CN(CCS(C)(=O)=O)C[C@@H]2C2CC2)cn1", "Percent Effect": 4.986}, {"smiles": "COc1ccc2c(c1)CN(c1cc(N3CCCC3CO)ncn1)CC2", "note": "(stereo unspecified)", "Percent Effect": -11.42}, {"smiles": "Cc1cc(C)c2nc(CN[C@H]3CCCNC3)cc(O)c2c1", "Percent Effect": 1.45}, {"smiles": "CSc1ccsc1C(=O)NS(=O)(=O)c1cccc(C#N)c1", "Percent Effect": -50.61}, {"smiles": "CNS(=O)(=O)c1cccc(CNc2cc(C(F)(F)F)ccn2)c1", "Percent Effect": -5.444}, {"smiles": "Cn1cc(C(=O)N2CCO[C@@H]3CN(C4CCC4)C[C@@H]3C2)cn1", "Percent Effect": 99.44}, {"smiles": "O=C(C1CCOCC1)N1C[C@@H]2OCCN(CCN3CCCC3)[C@@H]2C1", "Percent Effect": -5.298}, {"smiles": "Cc1cc(C(=O)N2CCCC2c2nc(C)cc(O)n2)on1", "note": "(stereo unspecified)", "Percent Effect": 93.31}, {"smiles": "C[C@@H](O)CNc1c(NCc2ccco2)c(=O)c1=O", "Percent Effect": 100.7}, {"smiles": "O=C(c1c2c(NCC3CC3)ncnc2n2ccccc12)N1CCOCC1", "Percent Effect": 2.912}, {"smiles": "COc1ccc(F)c(F)c1CN1CCC2(CC1)[C@H](O)C[C@@H]2OCCN", "Percent Effect": 1.725}, {"smiles": "CC(O)CN(c1ccccc1)S(=O)(=O)c1cc(C(=O)O)cc2c1CCC2", "note": "(stereo unspecified)", "Percent Effect": 5.053}, {"smiles": "O=C1C(Nc2ncccn2)CCN1c1ccccc1OC(F)F", "note": "(stereo unspecified)", "Percent Effect": -3.338}, {"smiles": "COCC(=O)N[C@H](C(=O)NC(C)c1cc(C)ccc1C)C(C)C", "note": "(stereo partly specified)", "Percent Effect": -5.803}, {"smiles": "CSCC(=O)NC(Cc1ccc(C)cc1)c1ccccn1", "note": "(stereo unspecified)", "Percent Effect": -0.4247}, {"smiles": "COCCn1nc(C(=O)N(C)Cc2cccnc2)ccc1=O", "Percent Effect": 131.6}, {"smiles": "CCCN1CC2(CCN(C)CC2)CC1C(=O)NCCn1cc(C)cn1", "note": "(stereo unspecified)", "Percent Effect": 2.434}, {"smiles": "NC(=O)NCC1CCCCN1C(=O)c1cc(F)cc(F)c1", "note": "(stereo unspecified)", "Percent Effect": 94.01}, {"smiles": "Cc1ccc(CN2CC[C@H]3CO[C@H](CN(C)C)[C@H]3C2)o1", "Percent Effect": -4.083}, {"smiles": "CNC(=O)c1cccc(C2CNCCN2C)c1", "note": "(stereo unspecified)", "Percent Effect": -21.17}, {"smiles": "COCCN1CCc2c(CNC(=O)c3nccn3C)cncc2C1.Cl.Cl.Cl", "Percent Effect": -25.03}, {"smiles": "CCOC(=O)NCCC(=O)NCc1ccc(Oc2ccc(F)cc2)nc1", "Percent Effect": -9.89}, {"smiles": "Cc1ccc(-c2cn[nH]c2C2CCCN(c3ccnc(C)n3)C2)cc1", "note": "(stereo unspecified)", "Percent Effect": -2.431}, {"smiles": "Cc1cc(C(=O)NCc2ccnc(N3CCN(C)CC3)c2)c(C)s1", "Percent Effect": 0.2044}, {"smiles": "Cc1ncsc1C(=O)N1CCn2nc(CN3CCSCC3)cc2C1", "Percent Effect": -3.157}, {"smiles": "c1ccc(COCCN2CCc3[nH]cnc3C2c2ccoc2)cc1", "note": "(stereo unspecified)", "Percent Effect": 3.153}, {"smiles": "CS(=O)(=O)N1C[C@@H]2CCN(C(=O)c3cscn3)[C@@H]2C1", "Percent Effect": 118.3}, {"smiles": "O=C(CN1C(=O)CCC1=O)NCCc1nc(C2CC2)cc(C(F)(F)F)n1", "Percent Effect": 102.8}, {"smiles": "Cc1nc(C)n(CC2CCCCN2CC(=O)Nc2cccnc2)n1", "note": "(stereo unspecified)", "Percent Effect": -1.265}, {"smiles": "CN(CC1Cc2ccccc2CN1C)C(=O)CSc1nccn1C", "note": "(stereo unspecified)", "Percent Effect": -6.855}, {"smiles": "CN(C)c1ccc(C(=O)N2CCN(Cc3cscn3)CC2)cn1", "Percent Effect": 116}, {"smiles": "CC(CNC(=O)c1ccc(=O)[nH]n1)N1CCc2ccccc21", "note": "(stereo unspecified)", "Percent Effect": 114.6}, {"smiles": "COCC(O)CN1CC(C)(C)CN(C(=O)CCc2ccccc2)CC1=O", "note": "(stereo unspecified)", "Percent Effect": 110.7}, {"smiles": "COc1ccc2[nH]nc(CN3CCN(Cc4cccc(F)c4)CC3)c2c1", "Percent Effect": -9.903}, {"smiles": "CC(C)Nc1nc2c(c(NC3CC3)n1)CCN(C1CCOCC1)CC2", "Percent Effect": -24.37}, {"smiles": "CCC(O)CN(CC(=O)NC(=O)NC1CC1)c1ccccc1", "note": "(stereo unspecified)", "Percent Effect": -6.258}, {"smiles": "CC(C)NC(=O)N1C[C@H]2C[C@H](C(=O)N3CCCC3)[C@@H](C1)O2", "Percent Effect": -51.72}, {"smiles": "CC1CCN(Cc2cc(=O)[nH]c(=O)[nH]2)CC1", "Percent Effect": -40.44}, {"smiles": "CCSCCC(=O)Nc1ncn(Cc2cccnc2)n1", "Percent Effect": -3.764}, {"smiles": "COc1ccccc1-c1nc(C(=O)N2CCOCC2)n2ccncc12", "Percent Effect": 98.47}, {"smiles": "CC1CCN(S(=O)(=O)c2cccn(CC(=O)NC3CCCC3)c2=O)CC1", "Percent Effect": -17.34}, {"smiles": "O=C(O)C(F)(F)F.O=C(O)C(F)(F)F.c1ccc(CN2CCc3ncnc(C4CCOC4)c3CC2)nc1", "note": "(stereo unspecified)", "Percent Effect": 3.596}, {"smiles": "Cc1nc(CN2C(=O)C[C@@H]3[C@@H]2CCN3S(C)(=O)=O)cs1", "Percent Effect": 77.62}, {"smiles": "CC(C)S(=O)(=O)C(C)C(=O)NCc1cccc(N2CCCCC2=O)c1", "note": "(stereo unspecified)", "Percent Effect": 12.9}, {"smiles": "Cc1nc(N)cc(C2CN(C(=O)c3ccn(C)n3)CCO2)n1", "note": "(stereo unspecified)", "Percent Effect": -11.99}, {"smiles": "CCc1oc(C(=O)NCCc2cc(O)nc(C)n2)cc1CN1CCCC1", "Percent Effect": -0.3531}, {"smiles": "CCn1c(CN(C)C)nnc1C1CCN(Cc2cccc(F)c2F)CC1", "Percent Effect": 8.209}, {"smiles": "O=C(Cn1cc(C(=O)O)ccc1=O)Nc1cc(F)ccc1F", "Percent Effect": -7.497}, {"smiles": "Cc1cnn(C2CCCN(C(=O)c3ccc(O)nc3)C2)c1", "note": "(stereo unspecified)", "Percent Effect": 123.6}, {"smiles": "CCc1cnc(N2C[C@H]3C[C@H](C(=O)N(C)C)[C@@H](C2)O3)nc1", "Percent Effect": -23.08}, {"smiles": "CCOCc1cnc2n1CCN(C(=O)c1cn(C)c3ccccc13)C2C", "note": "(stereo unspecified)", "Percent Effect": 101.9}, {"smiles": "Cc1ncc(C)c(N2Cc3cnn(Cc4ccc(F)cc4)c3C2)n1", "Percent Effect": 15.3}, {"smiles": "Cn1ncc2c(=O)[nH]c(CN3CCCC3CCc3ccccc3)nc21", "note": "(stereo unspecified)", "Percent Effect": 94.92}, {"smiles": "CC(C)CC(=O)N1CCN(C(=O)N(C)C)CC2(CC(=O)N(C)C2)C1", "note": "(stereo unspecified)", "Percent Effect": -13.83}, {"smiles": "CN(CC(F)(F)F)C(=O)CNC(=O)Cc1cccc(O)c1", "Percent Effect": -3.923}]}]}
